# Measured values as given in PubChem BioAssay.
# Molecular target: Neurogenic locus notch homolog protein 3 (Homo sapiens) (UniProt Q9UM47)
# Test: NOTCH3 binders on small-molecule microarray, primary screen, biochemical, 635/667 nm fluorescence (AID 1096)
# Conditions: NOTCH3 binding, 635 nm fluorescence, higher = more signal
# Chain of Neurogenic locus notch homolog protein 3 (Homo sapiens) (Q9UM47 whole entry, looked up): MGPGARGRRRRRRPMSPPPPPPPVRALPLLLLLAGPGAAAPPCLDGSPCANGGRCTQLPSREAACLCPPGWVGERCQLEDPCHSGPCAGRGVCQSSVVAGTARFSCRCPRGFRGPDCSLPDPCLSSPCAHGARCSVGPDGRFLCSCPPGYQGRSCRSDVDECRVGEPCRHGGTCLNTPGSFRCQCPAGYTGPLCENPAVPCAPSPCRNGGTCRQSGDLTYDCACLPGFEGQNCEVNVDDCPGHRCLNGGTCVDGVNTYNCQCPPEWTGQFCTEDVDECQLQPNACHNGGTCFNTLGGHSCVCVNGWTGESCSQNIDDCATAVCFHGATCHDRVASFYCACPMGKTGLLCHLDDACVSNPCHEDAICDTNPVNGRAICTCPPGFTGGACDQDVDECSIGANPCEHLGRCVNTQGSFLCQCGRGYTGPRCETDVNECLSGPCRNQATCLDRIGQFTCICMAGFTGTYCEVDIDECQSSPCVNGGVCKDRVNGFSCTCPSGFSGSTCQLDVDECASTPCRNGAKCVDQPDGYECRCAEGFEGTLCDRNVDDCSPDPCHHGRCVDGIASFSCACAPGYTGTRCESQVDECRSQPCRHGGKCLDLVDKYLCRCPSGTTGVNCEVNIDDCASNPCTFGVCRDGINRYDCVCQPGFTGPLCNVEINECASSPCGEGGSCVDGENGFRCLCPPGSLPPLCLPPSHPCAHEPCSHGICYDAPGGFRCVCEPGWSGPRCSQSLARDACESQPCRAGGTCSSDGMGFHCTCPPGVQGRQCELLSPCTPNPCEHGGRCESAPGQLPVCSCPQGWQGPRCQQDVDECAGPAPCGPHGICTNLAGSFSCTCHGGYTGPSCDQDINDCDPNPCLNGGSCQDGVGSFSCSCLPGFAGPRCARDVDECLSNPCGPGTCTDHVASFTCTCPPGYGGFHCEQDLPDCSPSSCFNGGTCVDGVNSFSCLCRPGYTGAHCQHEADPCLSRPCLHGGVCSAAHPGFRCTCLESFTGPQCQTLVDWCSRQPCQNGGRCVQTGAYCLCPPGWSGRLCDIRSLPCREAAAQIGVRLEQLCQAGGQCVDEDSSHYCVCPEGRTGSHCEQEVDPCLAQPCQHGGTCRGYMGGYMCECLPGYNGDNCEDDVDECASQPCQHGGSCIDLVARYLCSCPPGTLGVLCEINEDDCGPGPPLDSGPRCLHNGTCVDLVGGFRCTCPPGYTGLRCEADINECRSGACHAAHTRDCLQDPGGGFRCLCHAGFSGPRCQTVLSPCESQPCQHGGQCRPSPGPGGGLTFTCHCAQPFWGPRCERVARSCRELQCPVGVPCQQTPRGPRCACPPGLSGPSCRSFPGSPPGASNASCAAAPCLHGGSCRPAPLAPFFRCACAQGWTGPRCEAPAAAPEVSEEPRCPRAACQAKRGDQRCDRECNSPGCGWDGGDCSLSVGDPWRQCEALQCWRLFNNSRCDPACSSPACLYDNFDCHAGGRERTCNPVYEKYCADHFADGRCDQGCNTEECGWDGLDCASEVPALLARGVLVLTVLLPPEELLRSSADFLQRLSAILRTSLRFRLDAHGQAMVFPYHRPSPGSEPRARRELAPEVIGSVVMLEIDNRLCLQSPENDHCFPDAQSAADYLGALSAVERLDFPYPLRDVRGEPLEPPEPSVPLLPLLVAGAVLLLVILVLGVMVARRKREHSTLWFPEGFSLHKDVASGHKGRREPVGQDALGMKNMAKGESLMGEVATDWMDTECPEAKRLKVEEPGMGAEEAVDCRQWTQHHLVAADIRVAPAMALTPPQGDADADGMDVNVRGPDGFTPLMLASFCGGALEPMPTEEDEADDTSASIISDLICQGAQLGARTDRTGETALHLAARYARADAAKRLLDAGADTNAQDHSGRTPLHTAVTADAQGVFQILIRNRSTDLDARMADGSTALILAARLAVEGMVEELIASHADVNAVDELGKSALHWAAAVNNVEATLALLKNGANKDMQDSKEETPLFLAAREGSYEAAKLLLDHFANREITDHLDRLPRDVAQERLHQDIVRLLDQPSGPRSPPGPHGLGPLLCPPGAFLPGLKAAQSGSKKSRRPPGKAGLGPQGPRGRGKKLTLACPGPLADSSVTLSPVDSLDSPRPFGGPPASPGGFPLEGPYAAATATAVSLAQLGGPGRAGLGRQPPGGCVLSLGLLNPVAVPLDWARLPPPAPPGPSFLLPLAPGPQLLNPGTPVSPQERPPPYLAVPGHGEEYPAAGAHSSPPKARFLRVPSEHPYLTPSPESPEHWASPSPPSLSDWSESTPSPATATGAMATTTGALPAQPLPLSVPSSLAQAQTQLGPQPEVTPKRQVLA
row,Structure (SMILES),composite z-score
1,CCCCC(=O)N(Cc1ccccc1F)[C@@H]1CC(C(=O)NCCO)=C[C@H](Oc2c(I)cc(CO)cc2OC)[C@H]1O,1.04
2,COc1ccc([Si](C)(C)[C@H]2[C@H](CCO)O[C@@]3(C(=O)N(Cc4cccc(N5C(=O)c6cccc7cccc5c67)c4)c4ccccc43)[C@@H]2C)cc1,0.344
3,CC(C)C(CO)N1C(=O)[C@@H]2[C@H]3C(=O)OCC=C[C@H]3OC23C=CCN(c2ccc4ccccc4c2)C(=O)[C@@H]13 (stereo partly specified),-0.319
4,CCOC(=O)C[C@H]1[C@H](OC(=O)c2ccccc2-c2ccccc2)[C@@H](NC(=O)c2ccc(-c3ccccc3)cc2)c2cc(OCCCO)ccc2N1C(=O)c1ccccc1,0.695
5,CN(C)CCCC[C@@H]1NC(=O)[C@@H]2C[C@H](C(=O)NCCCCCCN)[C@H](c3ccc(O)cc3)N2C1=O,0.526
6,CN1C(=O)C2C(C1=O)C1C=C(c3ccc(CO)cc3)C2C(C2CC2)N1Cc1sc2ccccc2c1Cl (stereo unspecified),1.03
7,O=C1C2C=CC(C(O)c3ccc(B(O)O)cc3)N(Nc3ccc([N+](=O)[O-])cc3)C2C(=O)N1c1ccccc1 (stereo unspecified),1.03
8,CCCNC(=O)[C@@]1(C)c2ccccc2C(=O)N(Cc2ccc(OC(F)(F)F)cc2)[C@H]1c1ccc(CO)cc1,0.13
9,[N-]=[N+]=NCc1ccccc1[C@H]1OC(c2ccc(OCCCO)cc2)=N[C@@]1(Cc1ccccc1)C(=O)O,0.502
10,CCCC[C@@H]1C[C@H]1[C@@H](NC(=O)c1ccccc1)c1ccc(-c2ccccc2)cc1,0.496
11,C=C(CCCC)/C(=C/C[C@H](OC(C)=O)c1ccc(CO)o1)c1cc(C(=O)OC)ccc1OC,1.09
12,COc1ccc([Si](C)(C)[C@@H]2[C@@H](CC(=O)N3Cc4ccccc4C[C@H]3CO)O[C@]3(C(=O)N(Cc4cccc(N5C(=O)COc6ccccc65)c4)c4ccccc43)[C@H]2C)cc1,1.14
13,C=C(C)[C@@H]1CC=C(C(O)C2C=CC3C(=O)N(Cc4ccccc4)C(=O)C3N2n2cnnc2)CC1 (stereo partly specified),-0.191
14,C=C(C(=O)CC[C@@H](OC(C)=O)c1ccc(OCCO)cc1)C(C)C,-0.054
15,COc1ccc(C(=O)Nc2cccc(CN3C(=O)[C@@]4(O[C@@H](CC(=O)N5Cc6ccccc6C[C@H]5CO)[C@H]([Si](C)(C)c5ccc(OC)cc5)[C@H]4C)c4ccccc43)c2)cc1,0.893
16,CC[C@@H]1C=C(C(=O)O)[C@H](c2ccc(C(C)C)cc2)N1S(=O)(=O)c1ccc(C)cc1,1.03
17,[N-]=[N+]=NCc1ccccc1C[C@]1(C(=O)NCC(O)CO)COC(c2ccc(OCCCO)cc2)=N1 (stereo partly specified),-0.172
18,[N-]=[N+]=Nc1ccccc1[C@@H]1OC(c2ccc(OCCCO)cc2)=N[C@]1(CCS(=O)(=O)c1ccccc1)C(=O)N1CCCCC1,1.05

row,Structure (SMILES),composite z-score
1,O=C1OCCC/C=C\[C@H]2OC34C=CCN(Cn5nnc6ccccc65)C(=O)[C@H]3N(CCCO)C(=O)[C@@H]4C12 (stereo partly specified),-0.0127
2,C=CCC(OC(C)=O)[C@@H]1[C@@H](N(Cc2cc3ccccc3o2)C(=O)c2cccc3ccccc23)c2cc(OCCCO)ccc2N1C(=O)Cc1ccc(OC)cc1 (stereo partly specified),-0.351
3,Cc1ccc(N2C(=O)c3ccccc3[C@@H](C(=O)NCC(C)C)[C@@H]2c2ccc(CO)cc2)nc1,-1.03
4,COCCOC(=O)N1C(=O)[C@@]2(c3ccccc31)[C@H](c1ccc(O)cc1)N1[C@H](c3ccccc3)[C@H](c3ccccc3)OC(=O)[C@H]1[C@@H]2C(N)=O,-0.474
5,CN(C)CCCC[C@@H]1NC(=O)[C@@H]2C[C@H](C(=O)NCCCCCN)[C@H](c3ccc(O)cc3)N2C1=O,-0.0504
6,COCCOC(=O)N1C(=O)[C@@]2(c3cc(C#CCCO)ccc31)[C@H](C(=O)NC[C@H](O)c1ccccc1)[C@H]1C(=O)O[C@H](c3ccccc3)[C@H](c3ccccc3)N1[C@@H]2c1ccc(OCCO)cc1,1.05
7,O=C1C2C=CC(C(O)C3CC=CCC3)N(n3cnnc3)C2C(=O)N1Cc1ccccc1 (stereo unspecified),-0.686
8,CC(C)C(O)C1C=CC2C(=O)N(C)C(=O)C2N1N1CCCCC1 (stereo unspecified),0.217
9,COC(=O)[C@@]1(Cc2ccc(F)cc2)[C@H]2c3cc(C(=O)N4CCCC4)n(CCc4ccc(OC)c(Br)c4)c3C[C@H]2CN1C(=O)c1ccccc1,1.03
10,COCCOC(=O)N1C(=O)[C@@]2(c3cc(C#CC4=CCCCC4)ccc31)[C@H](C(=O)N1CCN(c3ncccn3)CC1)[C@H]1C(=O)O[C@H](c3ccccc3)[C@H](c3ccccc3)N1[C@@H]2c1ccc(OCCO)cc1,1.14
11,O=C1OCC=C[C@H]2OC34C=CCN(CCN5CCOCC5)C(=O)[C@H]3N(CCCCCCO)C(=O)[C@@H]4[C@@H]12 (stereo partly specified),-0.0123
12,NC(=O)[C@]1(Cc2ccccc2)N=C(c2ccc(OCCCO)cc2)O[C@@H]1c1ccccc1,0.658
13,COc1ccccc1CN1C(=O)c2ccccc2[C@](Cc2ccccc2I)(C(=O)NCc2ccccc2)[C@@H]1c1ccc(CO)cc1,-0.418
14,CCCCN1CC=CC23O[C@@H]4C=CCCOC(=O)C4[C@H]2C(=O)N(CCCO)[C@@H]3C1=O (stereo partly specified),-1.68
15,CC(C)NC(=O)[C@@]1(c2ccc([N+](=O)[O-])cc2)CC(=O)N(C(C)C)[C@@H]1c1ccc(CO)cc1,-0.323
16,O=C1NC(=O)C2C1C=CC(C(O)c1cccs1)N2Nc1ccccn1 (stereo unspecified),0.242
17,CN(C)CCCCNC(=O)[C@@H]1C[C@@H]2C(=O)N[C@@H](CCCCN)C(=O)N2[C@@H]1c1cccc(OCCO)c1,0.37
18,C=CC[C@]1(C(=O)O)N=C(c2ccc(OCCCO)cc2)O[C@H]1c1ccccc1CN=[N+]=[N-],-0.522
